An excerpt weighted towards active compounds, which were near 2.4% of everything screened.
Tb PGK inh = T. brucei PGK inhibition; P07378; PGK/GAPDH coupled, Kinase-Glo luminescence, 60 min; Potency, µM (titrated, usually from 57.5 µM), for inactives: top-dose activity change, negative = inhibition, actives largely listed as inhibitors; actives 0.043% (n = 380,000); note: % is set by controls: 0 for no effect and ±100 for the full control effect; nearly all actives have a fitted effect of over 60% in size
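Recombinant glycosomal PGK reaction used 1,3-bisphosphoglycerate generated in-well by GAPDH (100nM final) in 100mM TEA pH 7.6, 5mM MgCl2, 0.01% Tween-20. After 60 minutes at room temperature, ATP was read by Kinase-Glo Plus luminescence end-point.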
Tb PFK block = inhibitors of T. brucei phosphofructokinase; O15648; T. brucei PFK, ADP-Glo luminescence; Potency, µM (top dose mostly 57.5 µM), for the others: at the top dose activity, negative = inhibition, usual class: inhibitors; actives 0.17% (n = 330,000);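 note: 0% = uninhibited 1x PFK enzyme wells and -100% = no-enzyme wells; nearly all actives have a fitted effect of over 60% in size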
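In TEA buffer at pH 8.0 with 5 mM MgCl2, enzyme (1.25 nM) converted F6P (0.5 mM) and ATP (0.1 mM) for 45 min at room temperature. ADP product was read by luciferase luminescence.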
Rango complex inh = Rango-importin beta binding inhibition; Potency, µM (titrated, usually from 92.2 µM), inactives show at the top dose inhibition of complex formation; actives 0.031% (n = 340,000); Q14974; Rango CFP/YFP FRET sensor + importin beta, 45 min; AID 540263; calls by dose curve;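 note: 0% = DMSO wells and 100% = buffer wells lacking importin beta; nearly all actives have a fitted effect of over 15% in size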
Target sequence (Q14974 whole entry, looked up): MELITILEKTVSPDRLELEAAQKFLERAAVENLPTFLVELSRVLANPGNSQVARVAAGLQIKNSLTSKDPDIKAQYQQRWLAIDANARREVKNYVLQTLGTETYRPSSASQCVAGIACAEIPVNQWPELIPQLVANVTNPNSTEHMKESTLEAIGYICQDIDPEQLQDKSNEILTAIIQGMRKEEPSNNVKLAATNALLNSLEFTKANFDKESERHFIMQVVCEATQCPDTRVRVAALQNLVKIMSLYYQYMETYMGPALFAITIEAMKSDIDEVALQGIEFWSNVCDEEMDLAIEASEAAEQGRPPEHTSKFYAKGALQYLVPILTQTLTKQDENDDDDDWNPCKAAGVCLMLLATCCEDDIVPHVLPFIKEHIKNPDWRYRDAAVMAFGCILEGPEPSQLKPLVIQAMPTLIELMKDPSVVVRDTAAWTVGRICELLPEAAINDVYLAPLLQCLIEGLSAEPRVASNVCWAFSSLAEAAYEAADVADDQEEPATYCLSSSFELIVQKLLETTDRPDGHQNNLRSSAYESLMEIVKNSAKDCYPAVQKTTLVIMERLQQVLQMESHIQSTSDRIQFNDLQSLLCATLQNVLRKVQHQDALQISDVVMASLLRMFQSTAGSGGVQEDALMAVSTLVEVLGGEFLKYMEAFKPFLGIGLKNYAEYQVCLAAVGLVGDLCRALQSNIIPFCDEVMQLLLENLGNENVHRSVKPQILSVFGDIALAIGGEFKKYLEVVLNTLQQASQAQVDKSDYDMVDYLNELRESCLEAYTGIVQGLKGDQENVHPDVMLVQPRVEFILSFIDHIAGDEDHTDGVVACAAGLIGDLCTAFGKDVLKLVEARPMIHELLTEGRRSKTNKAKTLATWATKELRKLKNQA
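FRET biosensor (snurportin 1 IBB flanked by EYFP and cerulean), 50 nM, with compound 5 min, then 0.125 microM importin beta in PBS, 1 mM DTT, 0.02% Tween-20, 0.1% BSA. CFP/YFP ratio read after 45 min at room temperature; pre-read flags interference.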
Rango dissoc inh = inhibition of RanGTP-driven Rango-importin beta dissociation. Biochemical FRET Rango-importin beta, RanGTP-induced dissociation. Potency, µM (top dose mostly 46.1 µM), inactives show at the top dose activity change, negative = inhibition. actives 0.071% (n = 340,000). AID 540253; calls by dose curve; note: % of control where 0% means no effect; nearly all actives have a fitted effect of over 45% in size
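Recombinant Rango FRET biosensor (EYFP–snurportin 1 IBB–cerulean CFP10) at 0.1 uM premixed with 0.25 uM importin beta in PBS, 1 mM DTT, 0.02% Tween-20, 0.1% BSA. Compound added 5 min; RanGTP-RCC1 (0.6 uM Ran, 2 mM GTP, 0.2 uM RCC1) then triggers release, read at 45 min.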
PKM2 activator = PKM2 (human) enzyme activation; purified PKM2, Kinase-Glo ATP luminescence, activation; response scale: 0% is enzyme alone, no compound; Potency, µM (highest dose often 57.5 µM), inactives show at the highest dose activation, most hits filed as activators; AID 1631; actives 0.34% (n = 260,000); note: % is set by controls: 0 for no effect and ±100 for the full control effect; nearly all actives have a fitted effect of over 55% in size
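Kinase-Glo luminescence reports ATP generated from ADP (0.1 mM) and PEP (0.5 mM) by purified hPK-M2 after 1 h at room temperature, pH 7.2 imidazole buffer; intermediate enzyme activity allows detecting inhibitors and activators.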
ELG1 DNA repair = blocks ELG1-dependent DNA repair in HEK293T cells; HEK293T ELG1-luciferase reporter, luminescence, 16 h; DNA damage induced by 5-fluorouridine; Potency, µM (top dose mostly 46.1 µM), for inactives: at the top dose activity change, negative = inhibition, actives largely listed as inhibitors; actives 2.3% (n = 330,000); AID 504467; note: % is set by controls: 0 for no effect and ±100 for the full control effect; nearly all actives have a fitted effect of over 55% in size
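HEK293T cells expressing luciferase-tagged ELG1 (2,000/well) received 5-Fluorouridine plus compound or DMSO for 16 hr at 37 °C. Luciferase was read by ONE-Glo luminescence after 30 min at room temperature.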
An asterisk follows results filed as active; i = inactive; ? = inconclusive; · = no result given. Unless noted, calls come from the whole dose curve; as a rule, active = well fitted curve in the direction sought with a large enough effect; inconclusive = small, poorly fitted or top-dose-only effect, or another doubt; inactive = no such curve, though single readings can be large; an effect the other way counts as inactive or inconclusive. Potency is the fitted concentration of half-maximal effect.

SMILES	Tb PGK inh	Tb PFK block	Rango complex inh	Rango dissoc inh	PKM2 activator	ELG1 DNA repair
Cc1cc(C(F)(F)F)n(-c2nc(C(=O)NNS(=O)(=O)c3ccccc3[N+](=O)[O-])cs2)n1	-2%	-5%	2%	-3%	2%	5.8µM*
O=C(O)/C=C/C(=O)Nc1ccc(Oc2ncnc3cc(Cl)ccc23)nc1	-8%	-7%	3%	25%	-6%	?
Cn1nc(-c2ccccn2)nc2c(=O)n(C)c(=O)nc1-2	?	-10%	-5%	-16%	6%	?
CCOCCCNc1nc(C(F)(F)F)nc2c1nnn2Cc1ccccc1Cl	·	-3%	-2%	21%	·	18µM*
C#CC(C)(C)NS(=O)(=O)c1cc(-c2nnc(Nc3ccc(C)cc3)c3ccccc23)ccc1C	-4%	·	·	·	·	·
COc1ccccc1N1CCN(C(=O)c2cc(-c3ccccc3)nc3c2cnn3C(C)C)CC1	-4%	·	·	·	·	·
CCCCc1nc(N2CCOCC2)c(C#N)c2c1COC(C)(C)C2	-9%	-1%	2%	5%	13%	?
COC(=O)C(Cc1c[nH]c2ccccc12)NC(=O)COc1ccc(Cl)cc1Cl (stereo not drawn)	-2%	·	·	·	·	·
Cc1c(C(=O)Nc2ccncc2)sc2nc(-c3ccccc3)cn12	i	-11%	?	-12%	-2%	13µM*
Cc1ccccc1Cn1cc(NC(=O)c2cc3nc(-c4ccco4)cc(C(F)(F)F)n3n2)cn1	-3%	-1%	?	?	-3%	6.5µM*
CCc1nc(SCC(=O)Nc2nnc(CC)s2)c2c(=O)n(C)c(=O)n(C)c2n1	-10%	-5%	0%	-9%	1%	16µM*
Cc1ccc(NC(=O)C2CCCN(S(=O)(=O)c3ccc(C)cc3)C2)cc1 (stereo not drawn)	i	·	·	·	·	·
COc1ccc(F)cc1CN1CCN(CC(=O)Nc2ccccc2C(=O)NC2CC2)CC1	-5%	2%	4%	-18%	·	10µM*
O=C(c1c(Cl)cccc1Cl)N1CCN(c2ncccn2)CC1	i	2%	-1%	11%	·	?
Cc1ccc(-c2c[n+]3c(n2-c2ccccc2)CCC3)cc1	-6%	2%	2%	11%	-6%	2.3µM*
COc1ccc(Cn2nnnc2CN(Cc2cc3ccc(C)cc3[nH]c2=O)C2CCCC2)cc1	·	1%	1%	-9%	-1%	13µM*
CS(=O)(=O)N1CCN(c2ccccc2NC(=O)c2ccc([N+](=O)[O-])o2)CC1	1%	5%	2%	-6%	-4%	23µM*
CCn1c(C(=O)N2CCC(C(=O)NCc3ccc4c(c3)OCO4)CC2)cc2sccc21	8%	0%	2%	-8%	6%	7.3µM*
CC(C)(C)CC(=O)N1CCC(c2nc3c(nnn3Cc3c(F)cccc3Cl)c(=O)[nH]2)CC1	1%	0%	-5%	-21%	2%	16µM*
CCOC(=O)Nc1ccc2c(CN3CCN(S(=O)(=O)c4ccccc4F)CC3)cc(=O)oc2c1	-9%	0%	4%	-13%	·	6.5µM*
CC1CCN(c2ccc(-c3cccc(NS(=O)(=O)c4ccc(F)cc4F)c3)nn2)CC1	-5%	·	·	·	·	·
CCOC(=O)c1c(C2CC2)csc1NC(=O)COC(=O)c1cc(OC)c(OC)cc1[N+](=O)[O-]	·	1%	-1%	-1%	-2%	13µM*
C=CCN(c1ccccc1OC)S(=O)(=O)c1cccc(C(=O)OCC(=O)N2CCOCC2)c1	4%	1%	2%	5%	·	-5%
COc1c(C)cc(C(=O)C2CCCN(Cc3ccc(Oc4ncccn4)cc3)C2)cc1C (stereo not drawn)	0%	0%	0%	0%	2%	18µM*
O=S(=O)(c1cnc(Cl)c(Cl)c1)N1CCc2ccccc21	-10%	2%	-5%	6%	3.5µM*	9%
SMILES	Tb PGK inh	Tb PFK block	Rango complex inh	Rango dissoc inh	PKM2 activator	ELG1 DNA repair
Cc1cccc(C)c1NC(=O)COC(=O)c1ccc2[nH]c3c(c2c1)CCCC3	0%	0%	?	23µM*	0%	-12%
O=C(Nc1ccccn1)c1ccc(CN(c2ccccc2)S(=O)(=O)c2ccccc2)cc1	-10%	0%	4%	10%	7%	18µM*
COc1ccc(N2CCN(C(=O)CSc3nnc4c(C)cc5ccccc5n34)CC2)cc1	6%	-1%	-2%	0%	0%	23µM*
CSCCC(NS(=O)(=O)c1ccc2c(c1)OCCO2)C(=O)N(C)Cc1ccc(F)cc1 (stereo not drawn)	-6%	3%	-1%	-22%	·	?
Cc1cccc(-c2nc(C)c(CCNC(=O)c3cccs3)s2)c1	-9%	·	·	·	·	·
COc1ccc(C2(O)CCN(CC(=O)Nc3nc(-c4ccccc4)cs3)CC2)cc1	-3%	0%	-7%	7%	·	23µM*
Cc1ccc(Cc2nc3ccccc3nc2SCC(=O)N2CCN(c3ccccc3F)CC2)cc1	-9%	·	·	·	·	·
O=C(Cc1csc(N2CCOCC2)n1)N/N=C/c1ccc(Cl)cc1Cl	-2%	-2%	0%	3%	-2%	23µM*
COc1ccc(C(=O)/C=C/C(=O)N(Cc2ccccc2OC)C(C(=O)NC2CCCCC2)c2ccncc2)c(O)c1 (stereo not drawn)	i	11%	-2%	-5%	0%	21µM*
C=CCSc1nccc(-c2nn(-c3ccc(C)cc3)ccc2=O)n1	0%	6%	0%	-1%	1%	7.3µM*
C[C@@H](OC(=O)c1[nH]cnc1C(=O)NCc1ccc(CNC(=O)OC(C)(C)C)cc1)c1ccccc1	-4%	1%	2%	-4%	·	13µM*
Cc1cc(NC(=O)c2ccc(NC(=O)CCS(=O)(=O)c3cccs3)cc2)ccc1Br	5%	·	·	·	·	·
N#CC1=C(SCC(=O)NC23CC4CC(CC(C4)C2)C3)NC(=O)C(C#N)C12CCCCC2 (stereo not drawn)	·	-3%	-6%	4%	6%	13µM*
O=C(CCNC(=O)c1ccc(Cl)cc1)Nc1ccc(S(=O)(=O)N2CCOCC2)cc1	-10%	2%	-3%	0%	·	12%
CCCOc1nc2c(c(=O)n(C)c(=O)n2C)n1C	4%	1%	0%	4%	1%	-7%
O=C(CCSc1ccc(F)cc1)NNC(=O)c1ccc([N+](=O)[O-])cc1	-5%	-2%	3%	-6%	·	7%

Screening data deposited in PubChem BioAssay by National Center for Advancing Translational Sciences (NCATS).
